Here are results for 18 compounds from PubChem BioAssay (EPA / NIEHS).

Assay [1] has as its target human RAR-related Orphan Receptor gamma (RORg), RORC (gene 6097) (UniProt P51449). Description: ATG_RORg_TRANS: Attagene TRANS-FACTORIAL HepG2 Assay for human RAR-related Orphan Receptor gamma (RORg) (AID 2283011; active means hit-call score of the fitted dose curve at least 0.9, where 1 is the maximum). The procedure, abridged: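 Activity is scored as increase in GAL4-UAS reporter mRNA over DMSO, detected by fluorescent RT-PCR and capillary electrophoresis in HepG2 cells transiently expressing a RORg-Gal4 chimera, 24 h after dosing.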

Assay [2] concerns the target human Retinoid X Receptor beta (RXRb), RXRB (gene 6257) (UniProt P28702). Description: ATG_RXRb_TRANS: Attagene TRANS-FACTORIAL HepG2 Assay for human Retinoid X Receptor beta (RXRb) (AID 2283013; active means hit-call score of the fitted dose curve at least 0.9, where 1 is the maximum). In a few lines: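 Multiplexed TRANS reporter assay in HepG2; 24 h dosing; reporter mRNA by RT-PCR/CE fluorescence; gain-of-signal relative to DMSO.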
Read-out in assay [3]: E-selectin (Homo sapiens) (UniProt P16581)
The assay is described as follows: BSK_3C_Eselectin: BioMAP Diversity Plus: 3C Assay for Eselectin Biomarker Activity (AID 2283015).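 On outcome: cell surface E-selectin protein quantified by ELISA 24 h after dosing.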 The conditions noted are these: primary human endothelial cells (HUVEC); actives raise or lower the signal. In a few lines: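 Human vascular endothelium from umbilical vein is exposed to test chemicals for 24 h. E-selectin levels are read by ELISA and compared with DMSO controls.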

Read-out in assay [4]: Interleukin-1 alpha (IL1a), IL1A (gene 3552)
The assay is described as follows: BSK_BE3C_IL1a: BioMAP Diversity Plus: BE3C Assay for Interleukin-1 alpha (IL1a) Biomarker Activity (AID 2283016). The conditions noted are these: primary human bronchial epithelial cells; actives raise or lower the signal. In a few lines:
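Cultures of primary human bronchial epithelial cells receive test chemical. After 24 h, IL-1a is quantified by ELISA, while parallel wells are fixed in TCA and SRB-stained for total protein. Changes in either direction are fitted relative to DMSO.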

Read-out in assay [5]: Monocyte Chemoattractant Protein-1 (MCP1), CCL2 (gene 6347)
The assay is described as follows: BSK_3C_MCP1: BioMAP Diversity Plus: 3C Assay for Monocyte Chemoattractant Protein-1 (MCP1) Biomarker Activity (AID 2283017). The conditions noted are these: primary human endothelial cells (HUVEC); actives raise or lower the signal. The procedure, abridged:
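Endothelial cells from human umbilical vein are dosed with chemical, cultured 24 h, then assayed for MCP-1 by ELISA; both increases and decreases are modelled against DMSO controls.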

Read-out in assay [6]: Monocyte Chemoattractant Protein-1 (MCP1), CCL2 (gene 6347)
Description: BSK_4H_MCP1: BioMAP Diversity Plus: 4H Assay for Monocyte Chemoattractant Protein-1 (MCP1) Biomarker Activity (AID 2283018). The conditions noted are these: primary human endothelial cells (HUVEC); actives raise or lower the signal. In a few lines: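 Readout: MCP-1 ELISA on compound-treated HUVEC, sampled 24 h post-dosing. Baseline and negative control DMSO; bidirectional fit. Overt toxicity checked alongside by sulforhodamine B protein staining at time of biomarker measurement.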

Read-out in assay [7]: Human Leukocyte Antigen - DR isotype (HLADR), HLA-DRA (gene 3122)
Description: BSK_3C_HLADR: BioMAP Diversity Plus: 3C Assay for Human Leukocyte Antigen - DR isotype (HLADR) Biomarker Activity (AID 2283019).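 On outcome: ELISA of cell-surface HLA-DR on HUVEC 24 h after dosing.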 The conditions noted are these: primary human endothelial cells (HUVEC); actives raise or lower the signal. In a few lines:
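Endothelial cells from human umbilical vein are treated with test chemical; after 24 h, HLA-DR levels are measured by ELISA. Data are fitted in both directions using DMSO as the baseline.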

Read-out in assay [8]: Interleukin-8 (IL8), CXCL8 (gene 3576)
The assay is described as follows: BSK_3C_IL8: BioMAP Diversity Plus: 3C Assay for Interleukin-8 (IL8) Biomarker Activity (AID 2283020). The conditions noted are these: primary human endothelial cells (HUVEC); actives raise or lower the signal. In a few lines:
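Human vascular endothelial cells (umbilical vein) in the 3C system; IL-8 level detected by ELISA at 24 h post-dose, with DMSO as baseline.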

Assay [9] addresses Retinoic acid receptor RXR-alpha (Homo sapiens) (UniProt P19793). Description: ATG_RXRa_TRANS: Attagene TRANS-FACTORIAL HepG2 Assay for human Retinoid X Receptor alpha (RXRa) (AID 2283012; active means hit-call score of the fitted dose curve at least 0.9, where 1 is the maximum). In a few lines: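 Cells (HepG2) carried transiently transfected GAL4-responsive reporter units. Following a 24 h chemical incubation, reporter mRNA induction was read via RT-PCR fragment analysis; DMSO served as negative control and baseline.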

Assay [10] deals with human Thyroid Receptor alpha (THRa1), THRA (gene 7067) (UniProt P10827). The assay is described as follows: ATG_THRa1_TRANS: Attagene TRANS-FACTORIAL HepG2 Assay for human Thyroid Receptor alpha (THRa1) (AID 2283014; active means hit-call score of the fitted dose curve at least 0.9, where 1 is the maximum). The procedure, abridged:
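First, HepG2 cells receive multiple GAL4-UAS reporter units and the chimeric receptor. They are then dosed for 24 h, after which RNA is reverse-transcribed, amplified, labelled, HpaI-cut and sized by capillary electrophoresis; gain relative to DMSO is scored.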

Inconclusive results are not listed. The source made the active and inactive calls. How the source made its calls, unless noted: active means hit-call score of the fitted dose curve at least 0.9, where 1 is the maximum; inactive means score below 0.9.

Sequence of human Thyroid Receptor alpha (THRa1), THRA (gene 7067) (P10827 whole entry, looked up, the tested form may be a part): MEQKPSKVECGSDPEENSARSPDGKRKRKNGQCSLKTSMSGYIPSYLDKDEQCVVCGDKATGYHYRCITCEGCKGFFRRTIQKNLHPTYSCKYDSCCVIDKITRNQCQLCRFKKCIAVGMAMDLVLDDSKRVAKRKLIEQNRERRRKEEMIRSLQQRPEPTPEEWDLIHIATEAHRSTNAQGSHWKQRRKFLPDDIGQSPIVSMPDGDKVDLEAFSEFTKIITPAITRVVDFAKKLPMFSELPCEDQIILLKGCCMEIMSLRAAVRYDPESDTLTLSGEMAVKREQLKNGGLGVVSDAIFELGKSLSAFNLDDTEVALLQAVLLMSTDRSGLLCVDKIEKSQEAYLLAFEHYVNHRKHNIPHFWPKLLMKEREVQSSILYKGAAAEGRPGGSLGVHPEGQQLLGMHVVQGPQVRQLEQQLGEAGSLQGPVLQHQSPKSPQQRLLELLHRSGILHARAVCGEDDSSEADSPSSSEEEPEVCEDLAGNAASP
Sequence of E-selectin (Homo sapiens) (P16581 whole entry, looked up): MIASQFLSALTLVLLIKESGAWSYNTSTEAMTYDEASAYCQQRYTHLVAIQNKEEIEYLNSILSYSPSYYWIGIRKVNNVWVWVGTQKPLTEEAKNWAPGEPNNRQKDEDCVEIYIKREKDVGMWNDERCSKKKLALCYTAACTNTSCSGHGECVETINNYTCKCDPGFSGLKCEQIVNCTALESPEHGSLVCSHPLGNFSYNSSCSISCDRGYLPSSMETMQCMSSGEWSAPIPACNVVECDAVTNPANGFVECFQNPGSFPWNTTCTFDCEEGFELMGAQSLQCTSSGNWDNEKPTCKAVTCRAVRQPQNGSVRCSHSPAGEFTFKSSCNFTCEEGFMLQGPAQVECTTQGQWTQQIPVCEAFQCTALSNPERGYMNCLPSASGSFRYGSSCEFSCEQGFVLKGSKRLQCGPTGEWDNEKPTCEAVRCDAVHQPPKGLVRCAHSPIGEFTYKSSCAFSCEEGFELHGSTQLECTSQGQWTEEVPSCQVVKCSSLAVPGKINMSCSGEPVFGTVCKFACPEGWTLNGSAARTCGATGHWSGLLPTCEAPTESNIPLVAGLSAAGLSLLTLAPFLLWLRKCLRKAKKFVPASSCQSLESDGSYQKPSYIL
Sequence of human RAR-related Orphan Receptor gamma (RORg), RORC (gene 6097) (P51449 whole entry, looked up, the tested form may be a part): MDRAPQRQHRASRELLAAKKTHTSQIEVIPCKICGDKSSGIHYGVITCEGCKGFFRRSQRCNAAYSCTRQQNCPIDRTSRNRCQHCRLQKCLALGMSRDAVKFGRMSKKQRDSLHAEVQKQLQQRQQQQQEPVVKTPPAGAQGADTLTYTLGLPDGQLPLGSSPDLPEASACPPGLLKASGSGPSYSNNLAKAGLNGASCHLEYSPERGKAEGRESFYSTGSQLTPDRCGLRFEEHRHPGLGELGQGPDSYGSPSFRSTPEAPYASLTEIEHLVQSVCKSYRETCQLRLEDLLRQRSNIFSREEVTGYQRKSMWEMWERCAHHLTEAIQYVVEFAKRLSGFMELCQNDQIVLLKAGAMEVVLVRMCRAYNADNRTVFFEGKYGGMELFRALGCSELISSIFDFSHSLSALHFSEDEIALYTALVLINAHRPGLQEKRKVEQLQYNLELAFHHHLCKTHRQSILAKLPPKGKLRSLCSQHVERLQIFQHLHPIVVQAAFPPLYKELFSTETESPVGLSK
Sequence of human Retinoid X Receptor beta (RXRb), RXRB (gene 6257) (P28702 whole entry, looked up): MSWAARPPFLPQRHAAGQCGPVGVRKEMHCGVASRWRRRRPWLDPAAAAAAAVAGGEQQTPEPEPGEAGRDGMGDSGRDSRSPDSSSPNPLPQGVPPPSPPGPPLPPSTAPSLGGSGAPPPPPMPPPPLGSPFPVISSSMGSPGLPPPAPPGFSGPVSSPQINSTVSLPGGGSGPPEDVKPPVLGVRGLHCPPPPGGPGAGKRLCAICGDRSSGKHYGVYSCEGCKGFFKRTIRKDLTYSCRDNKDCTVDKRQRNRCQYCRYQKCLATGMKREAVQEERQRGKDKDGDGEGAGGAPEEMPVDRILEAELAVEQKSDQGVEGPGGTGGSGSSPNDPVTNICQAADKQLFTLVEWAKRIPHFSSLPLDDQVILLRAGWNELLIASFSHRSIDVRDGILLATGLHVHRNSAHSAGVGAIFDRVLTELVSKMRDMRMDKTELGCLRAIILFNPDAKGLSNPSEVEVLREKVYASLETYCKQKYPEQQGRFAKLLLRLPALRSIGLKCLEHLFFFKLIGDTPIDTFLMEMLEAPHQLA
Sequence of Retinoic acid receptor RXR-alpha (Homo sapiens) (P19793 whole entry, looked up, the tested form may be a part): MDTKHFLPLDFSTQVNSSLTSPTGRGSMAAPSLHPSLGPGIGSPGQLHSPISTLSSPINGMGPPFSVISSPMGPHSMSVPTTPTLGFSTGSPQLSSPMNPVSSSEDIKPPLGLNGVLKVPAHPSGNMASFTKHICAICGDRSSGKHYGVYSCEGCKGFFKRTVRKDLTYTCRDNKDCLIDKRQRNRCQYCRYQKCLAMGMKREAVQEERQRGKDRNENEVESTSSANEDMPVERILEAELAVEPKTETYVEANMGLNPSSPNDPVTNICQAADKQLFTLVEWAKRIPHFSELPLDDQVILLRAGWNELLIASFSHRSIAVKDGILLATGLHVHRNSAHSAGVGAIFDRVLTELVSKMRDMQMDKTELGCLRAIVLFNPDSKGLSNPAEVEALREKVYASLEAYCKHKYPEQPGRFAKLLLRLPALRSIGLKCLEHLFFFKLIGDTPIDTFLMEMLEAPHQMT

On to `CC(C)C(=O)OCC(C)(C)C(OC(=O)C(C)C)C(C)C` (stereo unspecified), for which the result in assay [1], in [2], in assay [3], in [4], in [5] and in assay [6] was inactive. The result in [7] and in assay [8] was inactive.

Regarding `Cc1cc2c3c(c1)C(c1ccccc1)=N[C@@H](NC(=O)c1ccncc1)C(=O)N3CC2`, the call in assay [1], in assay [9], in assay [3], in [4], in assay [5] and in [6] was inactive. Further, the outcome in assay [7] and in [8] was inactive.

Take `O=S(=O)(O)C(F)(F)C(F)(F)C(F)(F)C(F)(F)F`: the outcome in assay [1], in [9], in [10], in assay [3], in assay [4] and in [5] was inactive. Also, the result in [6], in [7] and in [8] was inactive.

In the case of `Clc1ccc(C(c2ccccc2Cl)C(Cl)(Cl)Cl)cc1` (stereo unspecified), the result in assay [9], in [10] and in assay [4] was inactive. Moreover, the AC50 in assay [3] is 17.1 µM (active); in assay [5], 11.4 µM (active); in assay [6], 9.7 µM (active); in assay [7] it was 10.2 µM (active); in assay [8] it was 20.4 µM (active).

For `Cc1ccccc1O`, the outcome in assay [9], in [3], in [4], in assay [5], in assay [6] and in assay [7] was inactive. In addition, in assay [8], the outcome was inactive.

Consider `c1ccc(-c2ccccc2)cc1`, for which the result in assay [9], in assay [3], in assay [4], in assay [5], in [6] and in assay [7] was inactive. Further, the outcome in assay [8] was inactive. Also, in [2], the half-maximal activity concentration (AC50) was 110 µM (active).

Regarding `ClC1=C(Cl)[C@]2(Cl)[C@@H]3[C@@H](Cl)[C@H]4O[C@H]4[C@@H]3C1(Cl)C2(Cl)Cl`, the outcome in assay [9], in assay [2], in [3], in assay [4], in assay [5] and in assay [6] was inactive. In addition, in assay [8], the result was inactive. Moreover, the concentration at half-maximal activity (AC50) in assay [7] is 11.5 µM (active).

As to `Cc1ccccc1CO[C@@H]1C[C@@]2(C(C)C)CC[C@]1(C)O2`, the compound was classed as inactive in [9], in [2], in assay [3], in [4], in assay [5] and in assay [6]. The result in assay [7] and in [8] was inactive.

Take `CCNc1nc(NC(C)C)nc(SC)n1`: the outcome in assay [9], in [2], in assay [10], in assay [3], in [4] and in [5] was inactive. The outcome in assay [6], in assay [7] and in assay [8] was inactive.

With `Cc1cccc([N+](=O)[O-])c1`, the outcome in assay [2], in [3], in [4], in assay [5], in [6] and in assay [7] was inactive. Also, in assay [8], the result was inactive.

As to `ClC1=C(Cl)[C@]2(Cl)[C@@H]3[C@@H]4C[C@@H]([C@H]5O[C@@H]45)[C@@H]3[C@@]1(Cl)C2(Cl)Cl`, the compound was classed as inactive in [9], in [3], in assay [4], in [5] and in assay [8]. The AC50 in [2] is 24.4 µM (active); in [7], 20 µM (active).

Regarding `CCOCCOC(C)=O`, the compound was called inactive in [2], in assay [10], in [3], in [4], in assay [5] and in assay [6]. Further, the outcome in [7] and in assay [8] was inactive.

Turning to `Nn1cnnc1`, the call in assay [10], in assay [3], in [4], in [5], in assay [6] and in assay [7] was inactive. The outcome in [8] was inactive.

With `Cc1cccc(C)c1N`, the outcome in assay [3], in [4], in assay [5], in [6], in assay [7] and in assay [8] was inactive.

For `CCC(C)c1cc([N+](=O)[O-])cc([N+](=O)[O-])c1O` (stereo unspecified), the call in [9], in assay [2], in [10] and in [4] was inactive. Also, the AC50 in assay [3] is 8.02 µM (active); in assay [5] it was 9.99 µM (active); in [6], 5.15 µM (active); in assay [7], 14 µM (active); in assay [8] it was 7.38 µM (active).

For `O=C(N[C@H]1CN2CCC1CC2)c1cc2ccoc2cn1`, the compound was called inactive in assay [2], in [3], in [4], in [5], in assay [6] and in assay [7]. The outcome in assay [8] was inactive.

Turning to `CCCCCCOC(=O)c1ccccc1C(=O)OCCCCCC`, the compound was classed as inactive in assay [9], in assay [2], in assay [3], in [4], in [6] and in assay [7]. Further, the concentration at half-maximal activity (AC50) in [5] is 29.1 µM (active); in [8] it was 31.1 µM (active).

As to `Clc1ccc(C(Cl)(Cl)Cl)cc1`, the result in [9], in assay [2], in [10], in assay [3], in assay [4] and in [5] was inactive. For the same compound, the result in assay [6], in [7] and in [8] was inactive.

The term AC50 denotes the midpoint of the concentration-response curve, whichever way the signal moves.
